We go through 109 molecules from PubChem BioAssay AID1047 (SRMLSC, 2008).

Molecules are shown by their SMILES. About 1,400 (93%) of roughly 1,500 compounds were called active. The rule behind the calls is not given here. The set was probably picked from earlier hits. Not all results are given here. Entries that show only a call come without a potency. Potency and affinity values are given separately.

This test in a line: growth suppression of PTEN-null colon cells, dose response, cell-based, HCT116 PTEN knockout (AID 1047). To be noted: CellTiter-Glo, 60 h; series mostly up to 30 µM.
On to `CCCNC(=O)OC[C@H]1O[C@H](CCO/N=C/[C@@H](NS(=O)(=O)c2ccc(C)cc2)[C@H](C)/C=C/CC(=O)OC)C=C[C@@H]1Oc1ccc(OC)cc1`, for which the molecule was called inactive.

For the molecule `Cc1nn(C(=O)N2CCOCC2)c(C)c1C`, the molecule was called inactive.

For `CCN1CCN(Cc2ccc(OCc3ccccc3)cc2)CC1`, the molecule was classed as inactive.

For `O=C(Nc1cccc(C(F)(F)F)c1)/C(=C\c1ccco1)NC(=O)c1cccs1`, the outcome was inactive.

Regarding `CSc1n[nH]c(NCc2cccs2)n1`, the molecule was called inactive.

Turning to `Nc1nnc(SCc2ccc(Cl)cc2)s1`, the outcome was inactive.

Turning to `COC(=O)c1cc(OC)c(OC)cc1NC(=O)c1ccccc1`, the molecule was called inactive.

With `C=CCNC(=O)c1ccccc1NC(=O)c1ccccc1C`, the molecule was called inactive.

As for `CN1CCN(c2nc(N3CCN(c4ccccc4)CC3)ncc2F)CC1`, the molecule was classed as inactive.

In the case of `O=C(c1ccc2c(=O)n(CC3CCCO3)c(=S)[nH]c2c1)N1CCN(c2ccccc2)CC1` (centres undefined), the molecule was classed as inactive.

Turning to `Cc1ccc(CNc2ccc(O)cc2)cc1`, the result was inactive.

Take `OC1(c2cccc(C(F)(F)F)c2)CCN(c2ccc(-c3ccccc3)nn2)CC1`: the molecule was classed as inactive.

On to `COc1cc2c(cc1OC)C1(Nc3c-2c(C)nn3-c2ccccc2)C(=O)Nc2ccccc21` (centres undefined), for which the result was inactive.

Regarding `CCOc1ccccc1NC(=O)Cn1cnc2c(nnn2-c2cccc(OC)c2)c1=O`, the molecule was classed as inactive.

Take `O=C(COc1ccc(/C=N/NC(=O)c2cc3ccccc3o2)cc1Cl)Nc1ccccc1`: the molecule was called inactive.

Consider `O=C(NCc1ccc2c(c1)OCO2)c1ccc2c(c1)C(=O)N(CC1CCCO1)C2=O` (centres undefined), for which the molecule was called inactive.

On to `CCOC(=O)C1=C(C)NC(=S)N(C(C)=O)C1c1ccc(Cl)cc1` (centres undefined), for which the outcome was inactive.

`CCC(Sc1nc2sc(C(=O)OC)c(C)c2c(=O)n1N)C(=O)N(CC)CC` (centres undefined): the molecule was called inactive.

In the case of `N#CC(c1ccc(Cl)nn1)c1ccc(Cl)cc1Cl` (centres undefined), the outcome was inactive.

Turning to `COc1ccc(CCN2C(=O)CN(Cc3ccccc3)CC2=O)cc1OC`, the call was inactive.

For the molecule `CC(=O)c1c(C)nc(-c2ccc(Cl)cc2Cl)n1O`, the molecule was classed as inactive.

For the molecule `CCOC(=O)Nc1ccc(C)cc1Br`, the call was inactive.

In the case of `Cc1cc2ncn(C(=O)N3CCC(C)CC3)c2cc1C`, the molecule was called inactive.

As to `Cc1cc(NC(=O)CSc2nc(-c3cccnc3)ccc2C#N)no1`, the molecule was called inactive.

For `O=C(CSc1nnc(-c2ccccc2Cl)o1)Oc1ccc(Br)cc1`, the call was inactive.

As to `Cc1cccc(CS(=O)(=O)c2nnc([C@H](Cc3ccccc3)NC(=O)OC(C)(C)C)o2)c1`, the call was inactive.

As for `O=C(Nc1cccc(C(F)(F)F)c1)C12CC3CC(CC(C3)C1)C2`, the molecule was classed as inactive.

On to `Cc1cc(NC(=O)CN2CCN(c3ccc(O)cc3)CC2)no1`, for which the call was inactive.

Consider `Cc1ccc(C(=O)c2coc3c2C(=O)C(=O)c2ccccc2-3)cc1`, for which the call was inactive.

On to `COCCN1C(=O)c2oc3ccccc3c(=O)c2C1c1ccc(OC)c(OC)c1` (centres undefined), for which the call was inactive.

Regarding `O=C(NC(=S)Nc1ccc2c(c1)OCO2)c1ccc(Cl)cc1`, the molecule was called inactive.

Take `CCN(CC)c1ccc(N=Cc2ccc(N(CC)CC)cc2O)cc1`: the result was inactive.

Regarding `Cc1ccc(C(=O)Nc2ccccc2C(=O)NC(C(=O)O)C(C)C)cc1` (centres undefined), the result was inactive.

For `Cc1cc(NS(=O)(=O)c2ccccc2)cc(Cl)c1O`, the result was inactive.

On to `O=C(Nc1cccc2ccccc12)N1CCN(Cc2ccc3c(c2)OCO3)CC1`, for which the outcome was inactive.

With `CCCCn1c(=NC(=O)c2ccco2)c(C(=O)OCC)cc2c(=O)n3ccccc3nc21`, the molecule was called inactive.

Take `CS(=O)(=O)c1nc(-c2cccs2)cc(C(F)(F)F)n1`: the molecule was called inactive.

In the case of `O=C(NCc1ccc(F)cc1)C1C2C=CC3(CN(Cc4cccnc4)C(=O)C13)O2` (centres undefined), the call was inactive.

`COCCNC(=O)NC1(C(F)(F)F)Oc2ccc(Cl)cc2O1` (centres undefined): the molecule was classed as inactive.

Regarding `Cc1c(Cl)ccc2sc(NC(=O)CN3C(=O)c4ccccc4C3=O)nc12`, the result was inactive.

Consider `COc1ccc(S(=O)(=O)CCC(=O)N(C)c2ccc(OC)cc2OC)cc1`, for which the molecule was called inactive.

Regarding `CCCCN(C)C(=O)C1CCC(=O)N(c2cc(OC)c(OC)c(OC)c2)C1c1ccc(OC)cc1` (centres undefined), the molecule was classed as inactive.

In the case of `CCCCS/C(N)=N/N=C/c1ccccc1O`, the molecule was classed as inactive.

`N/C(=N\c1nc(C(F)(F)F)cc(=O)[nH]1)Nc1ccc(Cl)cc1`: the result was inactive.

`COc1ccc(N2CCN(C(c3cc(OC)ccc3OC)c3nnnn3CC3CCCO3)CC2)cc1` (centres undefined): the outcome was inactive.

As for `N/C(=N\OC(=O)C12CC3CC(CC(C3)C1)C2)c1ccccc1`, the call was inactive.

With `Cc1cc(C)c2c(=O)n(CC(=O)N3CCC(Cc4ccccc4)CC3)sc2n1`, the call was inactive.

Consider `COC(=O)CN1C(C)=Nc2ccc(Br)cc2C1c1ccccc1` (centres undefined), for which the outcome was inactive.

Regarding `CCCC/C(C)=N\NC(=O)CNS(=O)(=O)c1ccc([N+](=O)[O-])cc1`, the call was inactive.

For `CCCC(=O)Nc1sc2c(c1C#N)CCCCC2`, the call was inactive.

`Oc1ccc(C=Nc2ccc3ncccc3c2)c(O)c1`: the result was inactive.

On to `CCCCN1C[C@H](O)[C@@H](O)[C@H](O)[C@H]1CO`, for which the outcome was inactive.

Take `COc1cccc2cc(C(=O)N(C)C)c(=O)oc12`: the outcome was inactive.

Take `CC1CCN(CC(=O)N2c3ccccc3CCc3ccccc32)CC1`: the molecule was called inactive.

On to `CCOc1ccc(C2/C(=C(\O)c3c(C)[nH]c(C(=O)OC)c3C)C(=O)C(=O)N2CCN(C)C)cc1` (centres undefined), for which the outcome was inactive.

Consider `O=C(NCc1ccccn1)c1c(O)c2cccc3c2n(c1=O)CC3`, for which the molecule was classed as inactive.

`COC(C)(C)[C@H](O)COc1c2ccoc2cc2oc(=O)ccc12`: the call was inactive.

As to `Nc1c(NCCN2CCOCC2)c2ccccc2oc1=O`, the outcome was inactive.

As for `O=C(Nc1cccc(-c2nnc(-c3ccccc3)o2)c1)C1CCCCC1`, the outcome was inactive.

For the molecule `COc1ccc(C(C)=O)cc1CSc1nc2ccccc2o1`, the molecule was classed as inactive.

Turning to `O=C(Nc1cccc2ccccc12)c1onc2c1CCCC2`, the molecule was classed as inactive.

With `CNC(=O)C1C(=S)NC(N)=C(C#N)C1c1ccccc1` (centres undefined), the outcome was inactive.

Take `CC(C(=O)NC(=O)NCc1ccccc1)N1C(=O)c2ccccc2C1=O` (centres undefined): the result was inactive.

Take `CCOC(=O)c1c(-c2ccc(C)cc2)csc1NC(=O)/C(C#N)=C/c1ccc(O)c(OC)c1`: the molecule was called inactive.

In the case of `CCN(CC)S(=O)(=O)c1ccc(NC2CCCc3ccccc32)nc1` (centres undefined), the call was inactive.

In the case of `Cc1ccc(C(=O)NCCc2nnc(SCC(=O)Nc3nc(-c4ccccc4)cs3)n2C)cc1`, the result was inactive.

Take `CCn1c(CNc2ccc(OC)cc2)nnc1SCC(=O)c1ccc(OC)cc1`: the outcome was inactive.

As to `CCN(CC)c1ccc(NC2=C(Cl)C(=O)c3ccccc3C2=O)cc1`, the molecule was called inactive.

`CCCC(=O)Nc1ccc(C)c(O)c1`: the call was inactive.

In the case of `CCn1c(Cc2ccc(OC)cc2)nnc1SCC(=O)Nc1cccc(C(=O)OC)c1`, the molecule was called inactive.

For `Cc1sc2c(=O)n3c(nc2c1C(=O)NCCCN1CCOCC1)CCCCC3`, the molecule was classed as inactive.

`CC(=O)ON1C(C)(C)CC(OC(=O)c2ccccc2)CC1(C)C`: the call was inactive.

In the case of `O=C(COC(=O)c1cccnc1Nc1cccc(C(F)(F)F)c1)NCc1ccc2c(c1)OCO2`, the molecule was classed as inactive.

For the molecule `CC(C)c1cc(=O)oc2c3c4c(cc12)CCCN4CCC3`, the outcome was inactive.

On to `CNC(=S)N/N=C(\C)c1ccc(N2CCOCC2)cc1`, for which the result was inactive.

Take `O=S(=O)(NCCc1csc(-c2cccnc2)n1)c1ccc2c(c1)OCCO2`: the call was inactive.

Regarding `COc1ccc(CCn2c(N)c(C(=O)NCc3ccco3)c3nc4ccccc4nc32)cc1OC`, the call was inactive.

Regarding `C=CCNc1nnc(SC2CC(=O)N(c3ccc(OC)cc3)C2=O)s1` (centres undefined), the call was inactive.

As for `OCCn1c(C(F)(F)F)nc2ccccc21`, the outcome was inactive.

Turning to `O=C(Nc1ccccc1Cl)NC1(C(=O)N2CCCC2)CCCCC1`, the call was inactive.

`O=C(N/N=C/c1ccc(O)c(O)c1O)/C(=C/c1ccc([N+](=O)[O-])cc1)NC(=O)c1ccccc1`: the outcome was inactive.

Consider `Cc1ccccc1NC(=O)c1ccc2c(c1)OCCO2`, for which the molecule was called inactive.

As for `O=C(NNc1nc2cc3c(cc2s1)OCO3)c1cccc(F)c1`, the molecule was called inactive.

As for `COc1cccc(OCC(=O)NN=C2c3ccccc3-c3ccccc32)c1`, the result was inactive.

Regarding `COc1ccc(C(=O)OC2CCN(c3ncc(C(F)(F)F)cc3Cl)CC2)cc1`, the molecule was classed as inactive.

With `O=C1[C@H]2[C@H]3[C@H](O)[C@H](O)C/C(=N\OC[C@@H](O)COCc4ccco4)[C@@H]3CC[C@H]2C(=O)N1c1ccc(F)cc1F`, the outcome was inactive.

Consider `COC(=O)COc1ccc(S(=O)(=O)NCc2ccncc2)cc1`, for which the result was inactive.

Consider `c1ccc2c(c1)CCCC2C1=NCCN1` (centres undefined), for which the result was inactive.

Consider `CC(C[N+](C)(C)C)OC(N)=O` (centres undefined), for which the outcome was inactive.

For the molecule `CCOc1c(OC)ccc2c3c(c(=O)oc12)CCCC3`, the molecule was classed as inactive.

Consider `OC1C2CN3CCN(C2)CC1(Cc1ccccc1)C3` (centres undefined), for which the result was inactive.

Turning to `Cc1cc(NC(=O)c2sc(Nc3cccc(C(F)(F)F)c3)nc2N)no1`, the molecule was called inactive.

For the molecule `CCC(C)C1C(C#N)=C(N)Oc2n[nH]c(C)c21` (centres undefined), the molecule was classed as inactive.

Take `Cc1[nH]nc2c1C(c1ccsc1C)C(C#N)=C(N)O2` (centres undefined): the call was inactive.

Take `CCOC(=O)N1CCN(C(=O)c2nn(-c3ccc(C)cc3)c(=O)c3c2c2ccccc2n3C)CC1`: the call was inactive.

Turning to `COc1ccc(C(=O)OCC(=O)c2cc(OC)ccc2OC)c(OC)c1`, the result was inactive.

As to `CCOc1ccc(N(CC(=O)NC2CCCCCC2)S(=O)(=O)c2c(C)noc2C)cc1`, the molecule was called inactive.

Turning to `CCCCCn1c(Sc2ccccc2)nc2c1c(=O)[nH]c(=O)n2C`, the outcome was inactive.

With `CCN(CCNC(=O)Nc1ccc(Cl)cc1)c1ccccc1`, the molecule was classed as inactive.

In the case of `O=C(c1nnc(Cc2ccc(Cl)cc2)o1)N1CCc2ccccc2C1`, the molecule was called inactive.

For `CN(C)S(=O)(=O)c1cccc(NC(=O)COC(=O)c2cccc(S(=O)(=O)N3CCc4ccccc4C3)c2)c1`, the result was inactive.

`CCOC(=O)c1[nH]c2ccc(OC)cc2c1NC(=S)N1CCN(c2ccccc2)CC1`: the molecule was classed as inactive.

Consider `Cc1cc(C)n(C(=O)CNc2ccc(C)c(C)c2)n1`, for which the call was inactive.

As for `O=C(NCc1ccco1)C1CCN(S(=O)(=O)Cc2ccccc2)CC1`, the molecule was classed as inactive.

With `COc1ccc(Nc2oc(COc3ccc(Cl)cc3)nc2C#N)cc1`, the result was inactive.

`COc1ccc(-c2cc(C(F)F)n3ncc(C(=O)n4ccnc4C)c3n2)cc1`: the molecule was called inactive.

With `COC(=O)C1=C(C)N(c2ccc(F)c(Cl)c2)C(=O)C1`, the molecule was classed as inactive.

On to `COc1cc(SC#N)ccc1N=Cc1c(C)[nH]n(-c2cccc3ccccc23)c1=O`, for which the outcome was inactive.

As for `COc1ccccc1CN=Cc1[nH]c2ccc(Br)c(Cl)c2c1O`, the outcome was inactive.
